# Measured values as given in PubChem BioAssay AID1159580 (chemical genetic matrix, 2015).
# The campaign covered roughly 5,500 compounds. About 2,000 (36%) were called active. Another 18% or so got no clear call; they are omitted. The list shows a part of the results. Unmarked numbers belong to inactive results. No stated cut-off is given here; in the data, active means normalized growth mostly below about 0.91 (no sharp cut-off); inconclusive means no clear call, values can overlap the other calls; inactive means mostly above about 0.92.
# Assay: chemical genetic growth profiling, strain panel (AID 1159580);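 further: tested at 20 µM; growth read once vehicle control cultures reached saturation at 30 °C; 1 = growth at the plate median or of vehicle wells; lower values mean less growth of the strain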
# Conditions: growth OD
# [1] = S. cerevisiae deletion strains, locus YAL013W, strain DEP1, active compounds read low
# [2] = S. cerevisiae deletion strains, locus YBR229C, strain ROT2, active compounds read low
# [3] = S. cerevisiae deletion strains, locus YCL061C, strain MRC1, active compounds read low
# [4] = S. cerevisiae deletion strains, locus YDL101C, strain DUN1, active compounds read low
# [5] = S. cerevisiae deletion strains, locus YDR150W, strain NUM1, active compounds read low
# [6] = S. cerevisiae deletion strains, locus YEL061C, strain CIN8, active compounds read low
# [7] = S. cerevisiae deletion strains, locus YGR078C, strain PAC10, active compounds read low
# [8] = S. cerevisiae deletion strains, locus YGR229C, strain SMI1, active compounds read low
# [9] = S. cerevisiae deletion strains, locus YHR030C, strain SLT2, active compounds read low
# [10] = S. cerevisiae deletion strains, locus YHR087W, strain rtc3, active compounds read low
# [11] = S. cerevisiae deletion strains, locus YJR043C, strain POL32, active compounds read low
# [12] = S. cerevisiae deletion strains, locus YJR075W, strain HOC1, active compounds read low
# [13] = S. cerevisiae deletion strains, locus YLR039C, strain RIC1, active compounds read low
# [14] = S. cerevisiae deletion strains, locus YLR058C, strain SHM2 (second series), active compounds read low
# [15] = S. cerevisiae deletion strains, locus YLR085C, strain ARP6, active compounds read low
# [16] = S. cerevisiae deletion strains, locus YLR262C, strain YPT6, active compounds read low
# [17] = S. cerevisiae deletion strains, locus YML094W, strain GIM5, active compounds read low
# [18] = S. cerevisiae deletion strains, locus YMR219W, strain ESC1, active compounds read low
# [19] = S. cerevisiae deletion strains, locus YMR263W, strain SAP30, active compounds read low
# [20] = S. cerevisiae deletion strains, locus YNL128W, strain TEP1, active compounds read low
# [21] = S. cerevisiae deletion strains, locus YNL153C, strain GIM3, active compounds read low
# [22] = S. cerevisiae deletion strains, locus YNL298W, strain CLA4 (second series), active compounds read low
# [23] = S. cerevisiae deletion strains, locus YNL322C, strain KRE1, active compounds read low
# [24] = S. cerevisiae deletion strains, locus YNR030W, strain Alg12, active compounds read low
# [25] = S. cerevisiae deletion strains, locus YPL055C, strain LGE1, active compounds read low
# [26] = S. cerevisiae deletion strains, locus YPL241C, strain CIN2, active compounds read low
# [27] = S. cerevisiae deletion strains, locus YPR135W, strain CTF4, active compounds read low
# [28] = S. cerevisiae strains, strain wild type, active compounds read low
# [29] = S. cerevisiae deletion strains, locus YJL187C, strain SWE1, active compounds read low
# [30] = S. cerevisiae deletion strains, locus YOL006C, strain TOP1, active compounds read low
compound,measurement,setting,value
COC(=O)CCCCCCCC(=O)Nc1ccc(Cl)cc1,normalized growth,[1],0.999
same,normalized growth,[2],0.997
same,normalized growth,[3],0.998
same,normalized growth,[4],0.984
same,normalized growth,[5],0.896
same,normalized growth,[6],1
same,normalized growth,[7],0.997
same,normalized growth,[8],1.03
same,normalized growth,[9],0.999
same,normalized growth,[10],0.983
same,normalized growth,[11],1.01
same,normalized growth,[12],0.985
same,normalized growth,[13],1.01
same,normalized growth,[14],1.01
same,normalized growth,[15],1.01
same,normalized growth,[16],1.02
same,normalized growth,[17],0.975
same,normalized growth,[18],1.01
same,normalized growth,[19],1.01
same,normalized growth,"S. cerevisiae deletion strains, locus YMR307W, strain GAS1, active compounds read low",1.06
same,normalized growth,[20],1.02
same,normalized growth,[21],0.997
same,normalized growth,[22],1.01
same,normalized growth,[23],1
same,normalized growth,[24],0.997
same,normalized growth,[25],0.929
same,normalized growth,[26],0.991
same,normalized growth,[27],0.955
same,normalized growth,[28],1.02
O=C(CC1NCCN(Cc2ccccc2)C1=O)Nc1ccc(Cl)cc1 (stereo unspecified),normalized growth,[1],0.993
same,normalized growth,[2],0.995
same,normalized growth,[3],0.981
same,normalized growth,[4],0.968
same,normalized growth,[5],0.993
same,normalized growth,[6],1.01
same,normalized growth,[7],0.99
same,normalized growth,[9],0.955
same,normalized growth,[10],0.97
same,normalized growth,[29],1.01
same,normalized growth,[11],0.971
same,normalized growth,[12],1.02
same,normalized growth,[13],0.988
same,normalized growth,[14],0.998
same,normalized growth,[15],1.01
same,normalized growth,[16],0.994
same,normalized growth,[17],1.01
same,normalized growth,[18],1.01
same,normalized growth,[20],1
same,normalized growth,[21],0.981
same,normalized growth,[22],0.975
same,normalized growth,[23],0.996
same,normalized growth,[24],0.984
same,normalized growth,[30],0.993
same,normalized growth,[25],0.909
same,normalized growth,[26],1
same,normalized growth,[27],0.915
O=C(CSc1ccc(Cl)cc1)Nc1ccc(F)cc1,normalized growth,[1],0.909 (active)
same,normalized growth,[2],0.908 (active)
same,normalized growth,[4],0.939
same,normalized growth,[5],0.803 (active)
same,normalized growth,[6],0.942
same,normalized growth,[7],0.888 (active)
same,normalized growth,[8],0.924 (active)
same,normalized growth,[9],0.679 (active)
same,normalized growth,[10],0.888 (active)
same,normalized growth,[29],1
same,normalized growth,[11],0.916 (active)
same,normalized growth,[12],0.823 (active)
same,normalized growth,"S. cerevisiae deletion strains, locus YKL190W, strain CNB1, active compounds read low",0.934
same,normalized growth,[13],0.884
same,normalized growth,[14],0.909 (active)
same,normalized growth,[15],0.79
same,normalized growth,[16],0.826
same,normalized growth,[17],0.875
same,normalized growth,[18],0.916 (active)
same,normalized growth,[19],0.948
same,normalized growth,[20],0.968
same,normalized growth,[21],0.925
same,normalized growth,[22],0.808 (active)
same,normalized growth,[23],0.923 (active)
same,normalized growth,[24],0.807 (active)
same,normalized growth,[30],0.78
same,normalized growth,[25],0.782 (active)
same,normalized growth,[26],0.849 (active)
same,normalized growth,[27],0.608 (active)
same,normalized growth,[28],0.919
